Measurements reported in PubChem BioAssay (NCATS).
Where “and” joins values, the source holds several entries; their conditions need not be identical. Identical values can stand only once. Inconclusive results are not listed. Calls of active or inactive are those of the source. Calls come from the whole dose curve; as a rule, active = well fitted inhibition curve with a large enough effect; inconclusive = small, poorly fitted or top-dose-only effect; inactive = flat fitted curve, though single readings scatter. Where a SMILES comes first, the peptide text is derived from it. Bridges are numbered along the chain shown (N, C = ends). [ ]: non-standard residue; d: D form. The star is where a group is joined. Dab(CH2SO3H) = N[C@@H](CCNCS(=O)(=O)O)C(=O)O; X3 = CC[C@@H](C)CCCCC(=O)*; Dab = NCC[C@H](N)C(=O)O

Columns and labels:
[1] = Drug repurposing screens with cells derived from glioblastoma tumor samples (AID 1345199); details: GBM patient neurospheres viability, ATP luminescence, 48 h; note: nearly all actives have a fitted effect of over 40% in size
In short: (§1)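 Four patient lines of CD133+ GBM neurospheres were screened at several concentrations; hits were retested in those lines plus three slower-growing GBM lines, using 48-hour treatment and ATP-based viability.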

astro = control astrocytes; test: as above; details: viability, ATP luminescence, 48 h; series mostly up to 45.9 µM
In short: as §1

[2] = at 20 µM (top of the series), tumour line C
[3] = at 21.2 µM (top of the series), tumour line B
[4] = at 21.2 µM (top of the series), tumour line D
[5] = at 21.3 µM (top of the series), tumour line A
[6] = at 45.9 µM (top of the series), tumour line B
[7] = at 45.9 µM (top of the series), tumour line D
[8] = at 46 µM (top of the series), tumour line A
[9] = at 46.1 µM (top of the series), tumour line C
% is set by controls: 0 for no effect and ±100 for the full control effect; potency is the fitted concentration of half-maximal effect.

NCc1ccccc1CC(=O)N[C@@H]1C(=O)N2C(C(=O)O)=C(CSc3nnnn3CC(=O)O)CS[C@H]12
inactive: activity, negative = cell killing [1, 2] -8.3% | activity, negative = cell killing [1, 3] -4.52% | activity, negative = cell killing [1, 4] -30% | activity, negative = cell killing [1, 5] -23.4%

Nc1nc(N)c2nc(CNc3ccc(C(=O)N[C@@H](CCC(=O)O)C(=O)O)cc3)cnc2n1
inactive: activity, negative = cell killing [1, 6] -5.27% | activity, negative = cell killing [1, 7] 12.1% | activity, negative = cell killing [1, 8] -19.6%

O=C(O)C1CCCN1 (centres undefined)
inactive: activity, negative = cell killing [1, 6] -8.24% | activity, negative = cell killing [1, 7] -1.47% | activity, negative = cell killing [1, 9] -1.4%

Cc1c(C)c2c(c(C)c1O)CC[C@@](C)(CCC[C@H](C)CCC[C@H](C)CCCC(C)C)O2
inactive: activity, negative = cell killing [1, 6] -3.57% and 0.952% | activity, negative = cell killing [1, 7] -15.8% and 5.62% | activity, negative = cell killing [1, 8] -28.9% | activity, negative = cell killing [1, 9] -17.8% and 12.9%

O=C(O)c1cc(=O)c2c3nc4ccccc4oc-3cc(=O)c2[nH]1
inactive: activity, negative = cell killing [1, 6] -7.08% | activity, negative = cell killing [1, 7] -5.52% | activity, negative = cell killing [1, 8] -20.9% | activity, negative = cell killing [1, 9] -22.4%

Cc1cc(C(=O)NNCc2ccccc2)no1
inactive: activity, negative = cell killing [1, 2] -3.86% | activity, negative = cell killing [1, 3] -7.11% | activity, negative = cell killing [1, 4] -19.1% | activity, negative = cell killing [1, 5] -21.8%

CCCC(=O)O[C@]1(C(=O)COC(C)=O)CC[C@H]2[C@@H]3C[C@H](F)C4=CC(=O)C=C[C@]4(C)[C@@]3(F)[C@@H](O)C[C@@]21C
inactive: activity, negative = cell killing [1, 6] -13.7% | activity, negative = cell killing [1, 7] -22.5% | activity, negative = cell killing [1, 8] -29.1% | activity, negative = cell killing [1, 9] -14.3%

CC(Oc1ccccc1)C(=O)N[C@@H]1C(=O)N2[C@@H]1SC(C)(C)[C@@H]2C(=O)O (some centres undefined)
inactive: activity, negative = cell killing [1, 2] 1.64% | activity, negative = cell killing [1, 3] -4.78% | activity, negative = cell killing [1, 4] -2.95% | activity, negative = cell killing [1, 5] 2.19%

CC(=O)OCC(=O)[C@@]1(O)CC[C@H]2[C@@H]3C[C@H](C)C4=CC(=O)C=C[C@]4(C)[C@H]3[C@@H](O)C[C@@]21C
inactive: activity, negative = cell killing [1, 6] -16.5% | activity, negative = cell killing [1, 7] -18.9% | activity, negative = cell killing [1, 8] -15.4% | activity, negative = cell killing [1, 9] 1.15% | Potency (astro)

CC(=O)N[C@@H](CC(=O)N[C@@H](CCC(=O)O)C(=O)O)C(=O)O
active: Potency ([1]; tumour line A) 22.4 µM
inactive: activity, negative = cell killing [1, 6] -3.93% | activity, negative = cell killing [1, 7] 0.816% | activity, negative = cell killing [1, 9] 6.84% | Potency (astro)

CC[C@@H](C)CCCCC(=O)N[C@@H](CCNCS(=O)(=O)O)C(=O)N[C@H](C(=O)N[C@@H](CCNCS(=O)(=O)O)C(=O)N[C@H]1CCNC(=O)[C@H]([C@@H](C)O)NC(=O)[C@H](CCNCS(=O)(=O)O)NC(=O)[C@H](CCNCS(=O)(=O)O)NC(=O)[C@H](CC(C)C)NC(=O)[C@@H](CC(C)C)NC(=O)[C@H](CCNCS(=O)(=O)O)NC1=O)[C@@H](C)O (X3-[Dab(CH2SO3H)]T[Dab(CH2SO3H)][Dab][Dab(CH2SO3H)][dL]L[Dab(CH2SO3H)][Dab(CH2SO3H)]T; lactam 4-C)
inactive: activity, negative = cell killing [1, 6] -7.01% | activity, negative = cell killing [1, 7] 10.8% | activity, negative = cell killing [1, 8] -16.2%

COc1cc([C@@H]2c3cc4c(cc3[C@@H](O[C@@H]3O[C@@H]5CO[C@@H](C)O[C@H]5[C@H](O)[C@H]3O)[C@H]3COC(=O)[C@H]23)OCO4)cc(OC)c1O
inactive: activity, negative = cell killing [1, 7] -20.4% | activity, negative = cell killing [1, 9] -16.4%

CC1(C)S[C@@H]2[C@H](NC(=O)C(C(=O)O)c3ccsc3)C(=O)N2[C@H]1C(=O)O (some centres undefined)
inactive: activity, negative = cell killing [1, 6] 5.71% | activity, negative = cell killing [1, 7] -0.709% | activity, negative = cell killing [1, 8] 0.915% | activity, negative = cell killing [1, 9] -15.8% | Potency (astro)

C=CC1=C(C)C2=CC3=NC(=C(CC(=O)[O-])C4=NC(=C(C)C4=C([O-])[O-])C=c4[n-]c(c(C)c4CC)=CC1=N2)C(CCC(=O)[O-])C3C.[Cu+2].[Na+].[Na+].[Na+] (centres undefined)
inactive: activity, negative = cell killing [1, 8] -28% | activity, negative = cell killing [1, 9] 10.7%

Cc1cn([C@H]2C[C@H](O)[C@@H](CO)O2)c(=O)[nH]c1=O
inactive: activity, negative = cell killing [1, 6] -14.8% | activity, negative = cell killing [1, 7] 6.82% | activity, negative = cell killing [1, 8] -23.5% | activity, negative = cell killing [1, 9] -19.1%

COC(=O)C1=C(C#N)NC(C)=C(C(=O)OC(C)C)C1c1cccc([N+](=O)[O-])c1 (centres undefined)
active: Potency ([1]; tumour line A) 14.1 µM
inactive: activity, negative = cell killing [1, 6] -5.18% | activity, negative = cell killing [1, 7] -25.1%

CC(=O)OCC(=O)[C@@]12OC3(CCCC3)O[C@@H]1C[C@H]1[C@@H]3CCC4=CC(=O)C=C[C@]4(C)[C@@]3(F)[C@@H](O)C[C@@]12C
inactive: activity, negative = cell killing [1, 6] -7.71% | activity, negative = cell killing [1, 7] -10.7% | activity, negative = cell killing [1, 9] 3.06%

COc1ccc(CCNC[C@H](O)c2ccc(O)cc2)cc1OC
inactive: activity, negative = cell killing [1, 6] -3.8% | activity, negative = cell killing [1, 7] -0.958% | activity, negative = cell killing [1, 9] -0.44%

CO[C@@H]1[C@@H](O[C@@H]2O[C@H](C)[C@@H](O[C@H]3C[C@@](C)(O)[C@@H](O)[C@H](C)O3)[C@H](N(C)C)[C@H]2O)[C@@H](CC=O)C[C@@H](C)[C@@H](O[C@@H]2CC[C@H](N(C)C)[C@@H](C)O2)/C=C/C=C/C[C@@H](C)OC(=O)C[C@H]1O
inactive: activity, negative = cell killing [1, 2] -1.82% | activity, negative = cell killing [1, 3] 2.63% | activity, negative = cell killing [1, 4] 8.89%

CC(NNC(=O)c1ccccc1)c1ccccc1 (centres undefined)
inactive: activity, negative = cell killing [1, 6] -15.6% | activity, negative = cell killing [1, 7] -19.2% | activity, negative = cell killing [1, 9] -40.2%

CCCCC(=O)N(Cc1ccc(-c2ccccc2-c2nn[nH]n2)cc1)[C@@H](C(=O)O)C(C)C
inactive: activity, negative = cell killing [1, 6] 2.85% | activity, negative = cell killing [1, 7] -14.3% | activity, negative = cell killing [1, 8] -22.5% | activity, negative = cell killing [1, 9] 9.38% | Potency (astro)

N[C@H](C(=O)O)[C@@H]1CC(Cl)=NO1
active: Potency ([1]; tumour line C) 6.51 µM
inactive: activity, negative = cell killing [1, 7] -29.2% | activity, negative = cell killing [1, 8] -38.5%

CNC(C)[C@@H]1CC[C@@H](N)[C@@H](O[C@H]2[C@H](O)[C@@H](O[C@H]3OC[C@](C)(O)[C@H](NC)[C@H]3O)[C@H](N)C[C@@H]2N)O1 (some centres undefined)
inactive: activity, negative = cell killing [1, 2] -7.4% | activity, negative = cell killing [1, 3] -11.6% | activity, negative = cell killing [1, 4] 12.7% | activity, negative = cell killing [1, 5] -18.8% | Potency (astro)
